Results: PubChem BioAssay AID2283174 (EPA ToxCast)
The source made the active and inactive calls. How the source made its calls: active means hit-call score of the fitted dose curve at least 0.9, where 1 is the maximum; inactive means score below 0.9.

Molecular target: human Mitogen-Activated Protein Kinase 11 (MAPK 11), MAPK11 (gene 5600) (UniProt Q15759)
Assay: NVS_ENZ_hMAPK11: NovaScreen (NVS) Enzymatic Assay for human Mitogen-Activated Protein Kinase 11 (MAPK 11)
Protocol: NVS_ENZ_hMAPK11 is a biochemical, single-readout assay that uses extracted gene-proteins in a cell-free assay. Measurements were taken 0 hour after chemical dosing in a 384-well plate.NVS_ENZ_hMAPK11 is one of one assay component(s) measured or calculated from the NVS_ENZ_hMAPK11 assay. It is designed to make measurements of enzyme activity, a form of enzyme reporter, as detected with fluorescence intensity signals by Fluorescence and electrophoretic mobility shift technology.Data from the assay component NVS_ENZ_hMAPK11 was analyzed into 1 assay endpoint. This assay endpoint, NVS_ENZ_hMAPK11, was analyzed in the positive analysis fitting direction relative to DMSO as the negative control and baseline of activity. Using a type of enzyme reporter, loss-of-signal activity can be used to understand changes in the enzymatic activity as they relate to the gene MAPK11. Furthermore, this assay endpoint can be referred to as a primary readout, because this assay has produced multiple assay endpoints where this one serves a enzymatic activity function. To generalize the intended target to other relatable targets, this assay endpoint is annotated to the kinase intended target family, where the subfamily is serine/threonine kinase.
Binding assays used specific radioligands (tritiated, iodinated) with non-radioactive competitive displacement ligands in agonist or antagonist protocols (as indicated) and various reference compounds and inhibitors to titrate specific binding to receptors and transporters. Most enzyme assays (CYPs, kinases, phosphatases, proteases, HDACs) used recombinant protein and specific substrates (fluorescence mostly, some colorimetric and radioactive) and inhibitors, followed by a biochemical separation of substrate and product. All assays for the biochemical HTS were initially run in duplicate at a single concentration (10 uM for CYP450 assays and 25 uM for all others). Assay-chemical combinations meeting a pre-defined threshold (e.g., 30% inhibition and other criteria defined below) were then run in singleton concentration-response format with maximum concentration of 20 uM for CYPs and 50 uM for all others. Each assay was run with positive and negative controls, and concurrent controls on every plate. The follow-up (secondary) screen tested active chemical-pairs in concentration series, as well as a few additional assays not tested in the primary screen, some selected negative inactives, and several cases re-run in the concentration series for confirmatory purposes.

Sequence of human Mitogen-Activated Protein Kinase 11 (MAPK 11), MAPK11 (gene 5600) (Q15759 whole entry, looked up): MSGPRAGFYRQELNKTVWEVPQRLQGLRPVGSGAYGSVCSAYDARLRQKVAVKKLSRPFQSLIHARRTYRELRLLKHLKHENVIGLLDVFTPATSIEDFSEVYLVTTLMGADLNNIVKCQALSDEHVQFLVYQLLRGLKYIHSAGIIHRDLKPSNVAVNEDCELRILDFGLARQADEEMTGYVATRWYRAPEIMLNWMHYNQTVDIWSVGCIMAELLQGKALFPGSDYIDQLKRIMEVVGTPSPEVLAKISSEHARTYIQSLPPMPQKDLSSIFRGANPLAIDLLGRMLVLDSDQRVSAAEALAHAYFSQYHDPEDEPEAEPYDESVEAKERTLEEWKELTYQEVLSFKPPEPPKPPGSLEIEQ

| SMILES | outcome |
| --- | --- |
| COc1nc(C)nc(NC(=O)NS(=O)(=O)c2ccccc2CCC(F)(F)F)n1 | inactive |
| CC(C)(C)C(O)/C(=C\c1ccc(Cl)cc1Cl)n1cncn1 (centres undefined) | inactive |
| C[Si](Cn1cncn1)(c1ccc(F)cc1)c1ccc(F)cc1 | inactive |
| Fc1ccc(Oc2ccnc3cc(Cl)cc(Cl)c23)cc1 | inactive |
